# Source: PubChem BioAssay (NCI)
# This is part of a sample that, as a whole, favours compounds with a hit. Of some 83,000 tested, about 20% had one in any assay.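 Activity criterion: percent growth below 10, measured after cells in 96-well plates were exposed to a single compound concentration for 48 hours.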 Activity calls are given as the source filed them.
# Test system: ACHN renal
# Test: NCI-60 one-dose screen, 48 h (100 = growth as untreated, 0 = no growth, -100 = all killed)
# Settings: 10 µM unless noted
# Description: Growth inhibition of the ACHN human tumor cell line is measured as a screen for anti-cancer activity. Cells are grown in 96 well plates and exposed to the test compound for 48 hours. Compounds are tested at a single concentration, which is 10^-5 M for most compounds. The reported endpoint is percent growth (GI% or GIPRCNT), where numbers from 0 - 100% represent growth inhibition, and numbers from -100% - 0 represent cell death. For example, a value of 40 represents 60% growth inhibition. A value of 0 means no net growth occurred over the course of the experiment. A value of -40 indicates 40% of cells at the beginning of the experiment died by the end of the experiment. A value of -100 means all cells are dead at the end of the experiment.
# NCI-60 Human Tumor Cell Lines Screen was performed using the standard one-dose NCI protocol, which is described in more detail at https://dtp.cancer.gov/discovery_development/nci-60/default.htm.
# Compounds with GIPRCNT values below 10 were considered active. Activity score was based on GIPRCNT using the following formula: […]
# Score is 0 for GIPRCNT values of 100 or above, 50 for GIPRCNT values of 0, and 100 for GIPRCNT values of -100.
row,SMILES,growth
1,COC(=O)[C@]12CC[C@@H](C(=O)/C=C/c3cccnc3)[C@@H]1[C@H]1CC[C@@H]3[C@@]4(C)C/C(=C/c5cccnc5)C(=O)C(C)(C)[C@@H]4CC[C@@]3(C)[C@]1(C)CC2,-100% (active)
2,C[N+](C)(CCCCCC[N+](C)(C)C1c2ccccc2-c2ccccc21)C1c2ccccc2-c2ccccc21,106% (inactive)
3,C#Cc1cc2c(N)c(C(=O)c3cc(OC)c(OC)c(OC)c3)[nH]c2cc1OC,35.7% (inactive)
4,COc1ccc(OC)c(-c2c(C#N)c(-c3ccco3)nc3c2c(-c2ccccc2)nn3-c2ccccc2)c1,96.4% (inactive)
5,COc1cc(-c2c(C#N)c(-c3cccs3)nc3c2c(-c2ccccc2)nn3-c2ccccc2)ccc1O,86.1% (inactive)
6,CC(CNc1nc(Nc2ccc(Cl)c(Cl)c2)nc(C(Cl)(Cl)Cl)n1)N(C)C (stereo not given),6.79% (active)
7,O=C(O)c1cccc2c1C(=O)N(c1ccc3c(c1)Cc1ccccc1-3)C2=O,113% (inactive)
8,COc1cc(/C=N/Nc2ncnc3c2c(C)nn3-c2ccc(F)cc2)ccc1O,92.7% (inactive)
9,COc1ccc(-c2n/c(=C\c3c(O)[nH]c4ccc(OC)cc34)cc3c2=Nc2ccccc2-3)cc1,102% (inactive)
10,Fc1ccc2[nH]cc(-c3nc(-c4c[nH]c5ncccc45)cs3)c2c1,11.3% (inactive)
11,COc1ccc(-c2nc(Nc3ccc(-c4nc5ccccc5[nH]4)cc3)nc(N3CCOCC3)n2)cc1,9% (active)
12,Brc1ccc2[nH]cc(-c3nc(-c4c[nH]c5ncccc45)cs3)c2c1,15.9% (inactive)
13,CCN1CCN(C(=O)[C@@]2(C)CC[C@]3(C)CC[C@]4(C)C(=CC(=O)[C@@H]5[C@@]6(C)CC[C@H](OC7C[C@@H](O)[C@@H](O)C(C)O7)C(C)(C)[C@@H]6CC[C@]54C)[C@@H]3C2)CC1 (stereo not given in full),79.5% (inactive)
14,Cn1cc(-c2csc(-c3cn(CCN)c4ccc(F)cc34)n2)c2cccnc21,60.9% (inactive)
15,CC(=O)OCCCCCCn1c2ccccc2c2c3c(c4c5ccccc5n(C)c4c21)C(=O)N(O)C3=O,74.9% (inactive)
16,COc1ccc(/C=C2\N=C(c3ccccc3)N(c3cc(OC)c(OC)cc3C(=O)N3N=C(C)CC3=O)C2=O)cc1,93.2% (inactive)
17,Oc1cccc2ccc(N/N=C/c3cc(CN4CCCCC4)c(O)c4ncccc34)nc12,-28.9% (active)
18,C/C(=N/NC(N)=S)C(=O)O,91.7% (inactive)
19,N#CC1=C(N)Oc2c(c(N)nn2-c2ccccc2)C1c1ccc(Cl)cc1Cl (stereo not given),99% (inactive)
20,CCc1ccccc1NC(=O)c1sc2nc3c(cc2c1N)CCCC3,48.2% (inactive)

row,SMILES,growth
1,c1ccc2c(-c3nc(-c4c[nH]c5ncccc45)cs3)c[nH]c2c1,97.3% (inactive)
2,Cn1cc(-c2nc(-c3c[nH]c4ncccc34)cs2)c2ccccc21,88.9% (inactive)
3,CN1CCN(CC#CCn2c3c(c4ccccc42)C[C@]2(C)[C@H]4CC[C@@H]5[C@H]6[C@H]7OC(=O)[C@@]6(CCC7(C)C)CC[C@@]5(C)[C@]4(C)CC[C@H]2C3(C)C)CC1,91.3% (inactive)
4,Cc1cc(N(CCCNc2ccnc3cc(Cl)ccc23)Cc2ccco2)nc(Cl)n1,64.8% (inactive)
5,NCCn1cc(-c2nc(-c3c[nH]c4ncccc34)cs2)c2cc(Br)ccc21,76.4% (inactive)
6,O=C(CCCCCn1c2ccccc2c2c3c(c4c5ccccc5[nH]c4c21)C(=O)N(O)C3=O)N1CCOCC1,29.4% (inactive)
7,NNC(=O)c1nc2ccccc2[nH]1,107% (inactive)
8,C#CCn1c2c(c3ccccc31)C[C@]1(C)[C@H]3CC[C@@H]4[C@@H]5C(=CCC[C@H]5C(=C)C)CC[C@@]4(C)[C@]3(C)CC[C@H]1C2(C)C,99.2% (inactive)
9,NC1=C(C/C(N)=N\O)C(c2ccccc2Cl)c2c(ccc3ccccc23)O1 (stereo not given),83% (inactive)
10,O=C(N/N=C/c1ccccc1SSc1ccccc1/C=N/NC(=O)c1ccccc1)c1ccccc1,15.4% (inactive)
11,O=C(/C=C/c1cccc2ccccc12)Nc1ncc(Cc2ccccc2)s1,20.8% (inactive)
12,O=C(NCN1C(=O)c2cccc3cccc(c23)C1=O)N1CCC(Cc2ccccc2)CC1,101% (inactive)
13,CC(=O)O[C@H]1CC[C@]2(C)[C@H]3C(=O)C=C4[C@@H]5C[C@](C)(C(=O)N6CCCNCC6)CC[C@]5(C)CC[C@@]4(C)[C@]3(C)CC[C@H]2C1(C)C,-100% (active)
14,c1ccc2[nH]c(-c3ccc(Nc4nc(N5CCCCC5)nc(N5CCOCC5)n4)cc3)nc2c1,22.9% (inactive)
15,Cc1ccc(-c2nn(Cc3cn(-c4cc(C)nc5ccccc45)nn3)c3ncnc(N)c23)cc1,31.9% (inactive)
16,COc1ccc(C2c3ccccc3NC(=O)N2C2CCN(C)CC2)c(OC)c1 (stereo not given),103% (inactive)
17,Cn1cc(-c2csc(-c3cn(CCN)c4ccc(Br)cc34)n2)c2cccnc21,50.8% (inactive)
18,Cc1ccc(S(=O)(=O)Nc2ccc(-c3cc(-c4cccc(F)c4)c(C#N)c(N)n3)cc2)cc1,-71.9% (active)
19,Cc1ccnc2c(OCc3ccccc3)cccc12,89.3% (inactive)
20,COc1ccc(C2NC(=O)Nc3ccccc32)c(OC)c1 (stereo not given),99.4% (inactive)
